The supplement of paper PMC3484114
± gives the standard deviation.

Tested on: OVCAR-3-derived ovarian cancer stem-like cells (spheroids)
Assay: cell growth relative to untreated control; higher = more growth (less inhibition)
Conditions: 2.29 µM; 96 h
Procedure, shortened: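 After trypsin dissociation, OVCAR-3 spheroid-derived stem-like cells were placed in ultra-low attachment 96-well plates at 50,000 cells/mL in stem cell medium and preincubated for 24 h. Treatment at 2.29 uM followed for 96 h at 37°C, 5% CO2, with 4 replicate wells per compound. A 4 h TOX8 resazurin fluorescence read (ex 560/em 590 nm) gave viability, from which percent growth relative to untreated wells was derived after blank subtraction and Grubbs outlier removal.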

| SMILES | cell growth |
| --- | --- |
| CCCc1c(Cl)nc(Cl)nc1Cl | 96.4 ± 19% |
| CON(C)C(=O)C1CCCO1 (centres undefined) | 79.4 ± 11% |
| C=C(C)[C@@H]1CC[C@]2(C)CC[C@]3(C)[C@H](CC[C@@H]4[C@@]5(C)CC[C@H](O)C(C)(C)[C@@H]5CC[C@]43C)[C@@H]12 | 121 ± 19% |
| OCCNCN(CNCCO)c1nc(N(CNCCO)CNCCO)nc(N(CNCCO)CNCCO)n1 | 126 ± 24% |
| O=C1c2cccc(O)c2C(=O)c2c(O)cccc21 | 68.8 ± 19% |
| Oc1cc(-n2cccn2)c(O)cc1-n1cccn1 | 103 ± 13% |
| O=C(NC(=O)c1c(Cl)nc2sccn12)Nc1ccc(Cl)cc1 | 136 ± 25% |
| Nc1ncnc2c([C@@H]3O[C@H](CO)[C@@H](O)[C@H]3O)c[nH]c12 | 127 ± 35% |
| CC1=C\C(O)CC(=O)Cc2nc(co2)C(=O)N2CCC=C2C(=O)OC(C(C)C)C(C)/C=C/C(=O)NC/C=C\1.CCC1NC(=O)C(NC(=O)c2ncccc2O)C(C)OC(=O)C(c2ccccc2)NC(=O)C2CC(=O)CCN2C(=O)C(Cc2ccc(N(C)C)cc2)N(C)C(=O)C2CCCN2C1=O (centres undefined) | 80.8 ± 20% |
| COc1cc2c3c(c1OC)-c1cc4c(cc1CC3(C#N)N(C(=O)c1ccccc1)CC2)OCO4 (centres undefined) | 93.1 ± 24% |
| CCOC(=O)CNC(=O)NC12CC3CC(CC(C3)C1)C2 | 95.4 ± 18% |
| Cc1nc(Nc2ccc(Cl)c(Cl)c2)sc1C(/C=C/c1ccc2c(c1)OCO2)=N/Nc1ccc([N+](=O)[O-])cc1[N+](=O)[O-] | 101 ± 15% |
| O=c1c(O)c(-c2ccc(O)c(O)c2)oc2cc(O)ccc12 | 94.3 ± 22% |
| CC1(C)NC(=O)N(CCCCCCN2C(=O)NC(C)(C)C2=O)C1=O | 85.8 ± 22% |
| CN(C)c1nc(=NCc2ccco2)ss1 | 93.7 ± 7% |
| CC(C)c1ccc(O)c(=O)cc1 | 66.5 ± 20% |
| COC(=O)[C@@]12OC[C@]34[C@H]([C@@H](O)[C@@H]1O)[C@@]1(C)CC(=O)C(O)=C(C)[C@@H]1C[C@H]3OC(=O)[C@H](OC(=O)C=C(C)C)[C@@H]24 | 18.5 ± 3.1% |
| Cc1c(C(=O)C/C(=N/NC(=O)CC#N)C(N)=O)[n+](=O)c2ccccc2n1[O-] | 51.9 ± 10% |
| CCNC(=O)OCc1c(COC(=O)NCC)c(-c2ccc(Cl)c(Cl)c2)n2c1CCC2 | 74.1 ± 12% |
| CC(C)=CCC(OC(=O)C=C(C)C)C1=CC(=O)c2c(O)ccc(O)c2C1=O (centres undefined) | 35 ± 16% |

| SMILES | cell growth |
| --- | --- |
| CN(C)CCNC(=O)c1cccc2[nH]c(-c3ccncc3)nc12 | 96.5 ± 22% |
| O=C1C=C(Nc2cccnc2)c2ccccc2C1=O | 59.3 ± 11% |
| COc1cc(O)c(Cc2ccccc2O)c(O)c1C(=O)CCc1ccccc1 | 86.8 ± 30% |
| Cc1nn(-c2ccccc2)c2c1CC(=O)Nc1ccccc1-2 | 114 ± 32% |
| Cc1cn(C2CC(O)C(CO)O2)c(=O)[nH]c1=O (centres undefined) | 92.3 ± 10% |
| N#CC1(C#N)C2C=CC(c3coc4cccc2c34)C1(C#N)C#N (centres undefined) | 20.9 ± 5.5% |
| C/C(=N\NC(=S)N1CCN(C2CCCCCC2)CC1)c1ccccn1 | 14.7 ± 7.5% |
| C(=C/c1nc2ccccc2o1)/c1ccc2c(c1)OCO2 | 94 ± 16% |
| CN1CCN(CCSC2Cc3cc(Cl)ccc3Sc3ccccc32)CC1 (centres undefined) | 151 ± 26% |
| CN(C)C(=S)/N=c1\ss/c(=N\C(=S)N(C)C)n1-c1ccc2c(c1)OCO2 | 76.4 ± 5.8% |
| Cc1ccc(NC(=O)/C=C/c2ccccc2)c(C)c1 | 77.2 ± 16% |
| O/N=C(\CC(O)(C(F)(F)F)C(F)(F)F)c1cccc(Cl)c1 | 87.8 ± 16% |
| O=C1OC(c2ccco2)=N/C1=C\c1ccc(Cl)c(Cl)c1 | 17.7 ± 5% |
| CC1OC(CC(=O)O)CC2=C1C(=O)c1c(O)cccc1C2=O (centres undefined) | 130 ± 42% |
| NC(=S)N/N=C/c1ccc(OC(=O)COc2ccccc2Cl)cn1 | 90.5 ± 27% |
| C[C@H]1O[C@@H](c2ccc3c(c2O)C(=O)C2=C(C3=O)[C@@]3(O)C(=O)C[C@](C)(O)C[C@@]3(O)C=C2)C[C@@H](O)[C@@H]1O | 62.7 ± 8.2% |
| O=C1C=C(NCCc2ccccc2)c2ccccc2C1=O | 57.3 ± 10% |
| COC(=O)C[S+]([O-])c1ccccc1 (centres undefined) | 84.6 ± 18% |
| CO[C@H](C(=O)[C@@H](O)[C@@H](C)O)[C@@H]1Cc2cc3cc(O[C@H]4C[C@@H](O[C@H]5C[C@@H](O)[C@H](O)[C@@H](C)O5)[C@H](O)[C@@H](C)O4)c(C)c(O)c3c(O)c2C(=O)[C@H]1O[C@H]1C[C@@H](O[C@H]2C[C@@H](O[C@H]3C[C@](C)(O)[C@H](O)[C@@H](C)O3)[C@@H](O)[C@@H](C)O2)[C@H](O)[C@@H](C)O1 | 10.8 ± 3.6% |
